Reference: PubChem BioAssay AID1159580 (chemical genetic matrix, 2015)
The whole screen tested about 5,500 compounds, of which about 2,000 (36%) were called active. Not shown: some 18% with an inconclusive outcome. The list shows a part of the results. Unmarked numbers belong to inactive results. Cut-off read from the data, not from the text of the source: active = normalized growth mostly below about 0.91 (no sharp cut-off); inconclusive = no clear call, values can overlap the other calls; inactive = mostly above about 0.92.

Experiment: chemical genetic growth profiling, strain panel (AID 1159580);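 note: tested at 20 µM; growth read once vehicle control cultures reached saturation at 30 °C; 1 = growth at the plate median or of vehicle wells; lower values mean less growth of the strain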
Conditions: S. cerevisiae deletion strains, growth OD
[1] = locus YAR019C, strain CDC15, hits give low values
[2] = locus YBL105C, strain PKC1, hits give low values
[3] = locus YBR135W, strain CKS1, hits give low values
[4] = locus YBR136W, strain MEC1, hits give low values
[5] = locus YBR160W, strain CDC28, hits give low values
[6] = locus YDL017W, strain CDC7, hits give low values
[7] = locus YDL028C, strain MPS1, hits give low values
[8] = locus YDL101C, strain DUN1, hits give low values
[9] = locus YDL108W, strain KIN28, hits give low values
[10] = locus YDL132W, strain cdc53, hits give low values
[11] = locus YDL214C, strain PRR2, hits give low values
[12] = locus YDR052C, strain DBF4, hits give low values
[13] = locus YDR054C, strain cdc34, hits give low values
[14] = locus YDR226W, strain ADK1, hits give low values
[15] = locus YDR477W, strain SNF1, hits give low values
[16] = locus YER123W, strain YCK3, hits give low values
[17] = locus YER133W, strain GLC7, hits give low values
[18] = locus YFL009W, strain cdc4, hits give low values
[19] = locus YFL029C, strain CAK1, hits give low values
[20] = locus YFR003C, strain YPI1, hits give low values
[21] = locus YFR019W, strain FAB1, hits give low values
[22] = locus YFR028C, strain CDC14, hits give low values
[23] = locus YGR040W, strain KSS1, hits give low values
[24] = locus YGR052W, strain FMP48, hits give low values
[25] = locus YGR092W, strain DBF2, hits give low values
[26] = locus YHR030C, strain SLT2, hits give low values
[27] = locus YHR079C, strain IRE1, hits give low values
[28] = locus YHR082C, strain KSP1, hits give low values
[29] = locus YHR205W, strain SCH9, hits give low values
[30] = locus YIL147C, strain SLN1, hits give low values
[31] = locus YJL095W, strain BCK1, hits give low values
[32] = locus YJL128C, strain PBS2, hits give low values
[33] = locus YJL157C, strain FAR1, hits give low values
[34] = locus YJR016C, strain ILV3, hits give low values
[35] = locus YJR066W, strain TOR1 (second series), hits give low values
[36] = locus YJR066W, strain TOR1, hits give low values
[37] = locus YKL048C, strain ELM1, hits give low values
[38] = locus YKL067W, strain YNK1, hits give low values
[39] = locus YKL101W, strain HSL1, hits give low values
[40] = locus YKL193C, strain SDS22, hits give low values
[41] = locus YKL203C, strain TOR2, hits give low values
[42] = locus YLR113W, strain HOG1, hits give low values
[43] = locus YLR133W, strain CKI1, hits give low values
[44] = locus YLR403W, strain SFP1, hits give low values
[45] = locus YML070W, strain DAK1, hits give low values
[46] = locus YMR001C, strain CDC5, hits give low values
[47] = locus YMR205C, strain PFK2 (second series), hits give low values
[48] = locus YMR277W, strain FCP1, hits give low values
[49] = locus YNL006W, strain LST8, hits give low values
[50] = locus YNL020C, strain ARK1, hits give low values
[51] = locus YNL161W, strain CBK1, hits give low values
[52] = locus YNL183C, strain NPR1, hits give low values
[53] = locus YNL207W, strain RIO2, hits give low values
[54] = locus YNL222W, strain SSU72, hits give low values
[55] = locus YNL307C, strain MCK1 (second series), hits give low values
[56] = locus YOL078W, strain AVO1, hits give low values
[57] = locus YOL136C, strain PFK27, hits give low values
[58] = locus YOR061W, strain CKA2, hits give low values
[59] = locus YOR119C, strain RIO1, hits give low values
[60] = locus YOR231W, strain MKK1, hits give low values
[61] = locus YOR329C, strain SCD5, hits give low values
[62] = locus YPL031C, strain PHO85, hits give low values
[63] = locus YPL153C, strain RAD53, hits give low values
[64] = locus YPL204W, strain HRR25, hits give low values
[65] = locus YPL209C, strain IPL1, hits give low values
[66] = locus YPL256C, strain CLN2, hits give low values
[67] = locus YPR025C, strain CCL1, hits give low values
[68] = locus YPR106W, strain ISR1, hits give low values
[69] = locus YPR111W, strain DBF20, hits give low values
[70] = strain NNK1, hits give low values
[71] = strain TSCII, hits give low values
[72] = locus YAL013W, strain DEP1, hits give low values
[73] = locus YBR229C, strain ROT2, hits give low values
[74] = locus YDL134C, strain PPH21, hits give low values
[75] = locus YDR150W, strain NUM1, hits give low values
[76] = locus YEL061C, strain CIN8, hits give low values
[77] = locus YGR078C, strain PAC10, hits give low values
[78] = locus YHR087W, strain rtc3, hits give low values
[79] = locus YJR043C, strain POL32, hits give low values
[80] = locus YJR075W, strain HOC1, hits give low values
[81] = locus YKL190W, strain CNB1, hits give low values
[82] = locus YLR039C, strain RIC1, hits give low values
[83] = locus YLR058C, strain SHM2 (second series), hits give low values
[84] = locus YLR085C, strain ARP6, hits give low values
[85] = locus YLR262C, strain YPT6, hits give low values
[86] = locus YML094W, strain GIM5, hits give low values
[87] = locus YMR219W, strain ESC1, hits give low values
[88] = locus YMR263W, strain SAP30, hits give low values
[89] = locus YNL128W, strain TEP1, hits give low values
[90] = locus YNL153C, strain GIM3, hits give low values
[91] = locus YNL298W, strain CLA4 (second series), hits give low values
[92] = locus YNL322C, strain KRE1, hits give low values
[93] = locus YNR030W, strain Alg12, hits give low values
[94] = locus YOL006C, strain TOP1, hits give low values
[95] = locus YPL055C, strain LGE1, hits give low values
[96] = locus YPL241C, strain CIN2, hits give low values
[97] = locus YPR135W, strain CTF4, hits give low values

## CSc1nc(Sc2n[nH]c(-c3ccccc3)n2)cc(Sc2n[nH]c(-c3ccccc3)n2)n1
[1]
  normalized growth: 1.01
[2]
  normalized growth: 0.99
[3]
  normalized growth: 0.999
[4]
  normalized growth: 1
[5]
  normalized growth: 1
[6]
  normalized growth: 0.995
[7]
  normalized growth: 1.03
[8]
  normalized growth: 0.991
[9]
  normalized growth: 1.01
[10]
  normalized growth: 0.995
[11]
  normalized growth: 1.01
[12]
  normalized growth: 0.995
[13]
  normalized growth: 0.984
[14]
  normalized growth: 1.01
[15]
  normalized growth: 1.01
[16]
  normalized growth: 1.03
[17]
  normalized growth: 1
[18]
  normalized growth: 1
[19]
  normalized growth: 1.02
[20]
  normalized growth: 0.99
[21]
  normalized growth: 1
[22]
  normalized growth: 1.01
[23]
  normalized growth: 1.02
[24]
  normalized growth: 1
[25]
  normalized growth: 1.01
[26]
  normalized growth: 1.13
[27]
  normalized growth: 0.928
[28]
  normalized growth: 1.22
[29]
  normalized growth: 1
[30]
  normalized growth: 1.01
[31]
  normalized growth: 0.875
[32]
  normalized growth: 0.978
[33]
  normalized growth: 1.02
[34]
  normalized growth: 1.01
[35]
  normalized growth: 1.01
[36]
  normalized growth: 1.2
[37]
  normalized growth: 1.01
[38]
  normalized growth: 1.01
[39]
  normalized growth: 1.01
[40]
  normalized growth: 1.02
[41]
  normalized growth: 1.09
[42]
  normalized growth: 0.855 (active)
[43]
  normalized growth: 1.01
[44]
  normalized growth: 1.03
[45]
  normalized growth: 1.01
[46]
  normalized growth: 1.01
[47]
  normalized growth: 1.02
[48]
  normalized growth: 1.02
[49]
  normalized growth: 1
[50]
  normalized growth: 1.01
[51]
  normalized growth: 1
[52]
  normalized growth: 0.929
[53]
  normalized growth: 1.01
[54]
  normalized growth: 1.01
[55]
  normalized growth: 1.01
[56]
  normalized growth: 1.02
[57]
  normalized growth: 1.03
[58]
  normalized growth: 1.02
[59]
  normalized growth: 1.05
[60]
  normalized growth: 0.913
[61]
  normalized growth: 1
[62]
  normalized growth: 1.02
[63]
  normalized growth: 1.01
[64]
  normalized growth: 1.01
[65]
  normalized growth: 0.998
[66]
  normalized growth: 0.89
[67]
  normalized growth: 1.01
[68]
  normalized growth: 1
[69]
  normalized growth: 1
[70]
  normalized growth: 1.01
[71]
  normalized growth: 1.01

## O=c1nc(-c2ccccc2)nc(-c2ccccc2)[nH]1
[72]
  normalized growth: 0.985
[73]
  normalized growth: 1
Locus YCL061C, strain MRC1, hits give low values
  normalized growth: 0.999
[8]
  normalized growth: 1.03
[74]
  normalized growth: 0.955
[75]
  normalized growth: 0.993
[76]
  normalized growth: 0.97
[77]
  normalized growth: 1
[26]
  normalized growth: 0.972
[78]
  normalized growth: 0.987
[79]
  normalized growth: 0.986
[80]
  normalized growth: 1
[81]
  normalized growth: 0.96
[82]
  normalized growth: 0.922
[83]
  normalized growth: 0.993
[84]
  normalized growth: 0.951
[85]
  normalized growth: 0.902
[86]
  normalized growth: 1.08
[87]
  normalized growth: 1
[88]
  normalized growth: 1.01
[89]
  normalized growth: 0.968
[90]
  normalized growth: 1.01
[91]
  normalized growth: 0.944
[92]
  normalized growth: 0.984
[93]
  normalized growth: 0.989
[94]
  normalized growth: 0.932
[95]
  normalized growth: 1.01
[96]
  normalized growth: 1.03
[97]
  normalized growth: 0.991

## S=c1nc(-c2ccccc2)[nH][nH]1
[72]
  normalized growth: 0.997
[73]
  normalized growth: 1.01
[8]
  normalized growth: 1.02
[74]
  normalized growth: 0.979
[75]
  normalized growth: 1.01
[76]
  normalized growth: 0.992
[77]
  normalized growth: 0.988
Locus YGR229C, strain SMI1, hits give low values
  normalized growth: 0.994
[26]
  normalized growth: 1.06
[78]
  normalized growth: 1.01
[79]
  normalized growth: 0.99
[80]
  normalized growth: 0.982
[81]
  normalized growth: 0.982
[82]
  normalized growth: 1.02
[83]
  normalized growth: 0.999
[84]
  normalized growth: 1.03
[85]
  normalized growth: 0.991
[86]
  normalized growth: 1.11
[87]
  normalized growth: 0.999
[88]
  normalized growth: 0.998
Locus YMR307W, strain GAS1, hits give low values
  normalized growth: 1.08
[89]
  normalized growth: 0.985
[90]
  normalized growth: 0.998
[91]
  normalized growth: 0.992
[92]
  normalized growth: 1
[93]
  normalized growth: 1.01
[94]
  normalized growth: 1.06
[95]
  normalized growth: 1.03
[96]
  normalized growth: 1.01
[97]
  normalized growth: 1.02

## CCOC(=O)C(O)(c1ccc(NC(=O)Nc2ccc(Cl)cc2)cc1)C(F)(F)F (stereo unspecified)
[1]
  normalized growth: 0.993
[2]
  normalized growth: 0.985
[3]
  normalized growth: 0.997
[4]
  normalized growth: 0.985
[5]
  normalized growth: 0.99
[6]
  normalized growth: 0.989
[7]
  normalized growth: 0.987
[8]
  normalized growth: 0.982
[9]
  normalized growth: 0.986
[10]
  normalized growth: 0.993
[11]
  normalized growth: 1.03
[12]
  normalized growth: 0.984
[13]
  normalized growth: 0.986
[14]
  normalized growth: 0.993
[15]
  normalized growth: 1.01
[16]
  normalized growth: 1.01
[17]
  normalized growth: 1
[18]
  normalized growth: 0.997
[19]
  normalized growth: 0.99
[20]
  normalized growth: 0.988
[21]
  normalized growth: 0.988
[22]
  normalized growth: 0.992
[23]
  normalized growth: 0.999
[24]
  normalized growth: 0.991
[25]
  normalized growth: 0.924
[26]
  normalized growth: 1.06
[27]
  normalized growth: 1.04
[28]
  normalized growth: 1.05
[29]
  normalized growth: 0.935
[30]
  normalized growth: 0.981
[31]
  normalized growth: 0.915
[32]
  normalized growth: 0.956
[33]
  normalized growth: 1
[34]
  normalized growth: 0.994
[35]
  normalized growth: 0.977
[36]
  normalized growth: 1.03
[37]
  normalized growth: 1.01
[38]
  normalized growth: 0.994
[39]
  normalized growth: 0.975
[40]
  normalized growth: 0.987
[41]
  normalized growth: 1.04
[42]
  normalized growth: 0.963
[43]
  normalized growth: 1.01
[44]
  normalized growth: 0.973
[45]
  normalized growth: 0.992
[46]
  normalized growth: 0.983
[47]
  normalized growth: 0.991
[48]
  normalized growth: 0.999
[49]
  normalized growth: 1.01
[50]
  normalized growth: 1
[51]
  normalized growth: 0.998
[52]
  normalized growth: 1.01
[53]
  normalized growth: 0.983
[54]
  normalized growth: 0.979
[55]
  normalized growth: 0.924
[56]
  normalized growth: 0.982
[57]
  normalized growth: 0.992
[58]
  normalized growth: 1
[59]
  normalized growth: 1.08
[60]
  normalized growth: 0.986
[61]
  normalized growth: 0.992
[62]
  normalized growth: 0.987
[63]
  normalized growth: 1.03
[64]
  normalized growth: 1
[65]
  normalized growth: 0.996
[66]
  normalized growth: 1.11
[67]
  normalized growth: 0.99
[68]
  normalized growth: 0.992
[69]
  normalized growth: 0.986
[70]
  normalized growth: 0.998
[71]
  normalized growth: 0.993
